Compound activity as filed in PubChem BioAssay.
The list is not random: actives were taken first. Their share in the collection is about 21%.
ELG1 repair inh = ELG1-dependent DNA repair inhibition; 2.3% of 330,000 active; Potency, µM (series often up to 46.1 µM), inactives show at the highest dose activity change, negative = inhibition, hits mostly inhibitors; HEK293T ELG1-luciferase reporter, luminescence, 16 h; DNA damage induced by 5-fluorouridine; note: potency is the fitted concentration of half-maximal effect; nearly all actives have a fitted effect of over 55% in size
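5-Fluorouridine DNA damage + compound/DMSO, 2,000 cells/well, 16 h, 37 °C/5% CO2. ONE-Glo, 30 min RT, luminescence. Readout = decrease in reporter signal.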
TDP1 cell noCPT = qHTS for Inhibitors of human tyrosyl-DNA phosphodiesterase 1 (TDP1): qHTS in cells in absence of CPT; DT40 Tdp1-/- hTDP1 cells, no CPT, ATP luminescence, 48 h; Potency, µM (highest dose often 46.2 µM), inactives show at the highest dose activity change, negative = growth inhibition, most hits filed as inhibitors; 15% of 420,000 active; note: potency is the fitted concentration of half-maximal effect; nearly all actives have a fitted effect of over 55% in size
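Chicken DT40 Tdp1-/- cells stably complemented with human TDP1 were seeded at 400 cells/well with DMSO in place of 20 nM camptothecin. After compound pinning, cells grew at least 48 hr at 37 °C; viability read by CellTiter-Glo luminescence.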
RORgamma inh = ROR gamma (mouse) transcription inhibition; P51450; Potency, µM (series often up to 53.6 µM), for the others: at the highest dose activity change, negative = inhibition, most hits filed as inhibitors; 5.4% of 310,000 active; AID 2551; Drosophila S2 Gal4-RORgamma UAS-luciferase reporter, 20 h; note: potency is the fitted concentration of half-maximal effect; nearly all actives have a fitted effect of over 60% in size
Target sequence (P51450 whole entry, looked up, the tested form may be a part): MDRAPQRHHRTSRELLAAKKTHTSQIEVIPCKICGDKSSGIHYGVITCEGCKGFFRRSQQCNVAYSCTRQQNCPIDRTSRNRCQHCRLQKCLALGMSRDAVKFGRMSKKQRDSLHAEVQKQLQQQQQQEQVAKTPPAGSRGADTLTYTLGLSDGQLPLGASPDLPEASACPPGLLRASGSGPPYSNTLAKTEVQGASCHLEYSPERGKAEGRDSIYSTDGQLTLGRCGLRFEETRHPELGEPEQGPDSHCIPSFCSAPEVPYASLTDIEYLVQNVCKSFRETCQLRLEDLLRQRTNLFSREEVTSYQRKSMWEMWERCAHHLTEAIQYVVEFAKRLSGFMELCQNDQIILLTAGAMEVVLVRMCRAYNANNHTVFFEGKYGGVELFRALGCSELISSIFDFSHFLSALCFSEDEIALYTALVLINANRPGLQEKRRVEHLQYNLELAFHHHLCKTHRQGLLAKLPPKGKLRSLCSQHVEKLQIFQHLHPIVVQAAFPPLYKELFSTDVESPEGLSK
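A Gal4/UAS one-hybrid system in insect cells: metallothionein-promoter Gal4–ROR gamma fusion plus Photinus luciferase reporter. Copper sulfate 700 uM final, 20 hr ambient incubation, luminescent detection after 10 min with reagent.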
Gal4-VP16 FLuc = Gal4-VP16 reporter inhibition counter-screen. AID 2546. 3.5% of 310,000 active. Drosophila S2 Gal4-VP16 UAS-luciferase, luminescence, 20 h. Potency, µM (doses to about 53.6 µM), for inactives: at the highest dose activity, negative = inhibition, actives largely listed as inhibitors;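 note: Gal4-VP16 expression switched on by copper sulfate through the metallothionein promoter; potency is the fitted concentration of half-maximal effect; nearly all actives have a fitted effect of over 50% in size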
IL-1B inflam inh = inhibitors of inflammasome signaling (IL-1 beta secretion); THP-1 LPS/ATP IL-1B secretion, AlphaLISA, 16 h; active compounds read low; activity change, % at 57.5 µM; 4.7% of 360,000 active; AID 743279; in the data active = activity change below about -50%; inconclusive = mostly about -30% to -49%
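Secreted IL-1B measured by AlphaLISA bead assay after 16 h compound exposure of THP-1 cells; compounds (final up to 57.5 uM) added 1 h before LPS (250 ng/mL) and ATP (1.25 mM) stimulation; lower signal means less secretion.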
TDP1 cell CPT = growth inhibition of DT40 Tdp1-/-;hTDP1 cells with camptothecin (screen for TDP1 inhibitors); AID 686979; 12% of 420,000 active; Potency, µM (top dose mostly 46.2 µM), inactives show at the highest dose activity change, negative = growth inhibition, hits mostly inhibitors; chicken DT40 Tdp1-/-;hTDP1 cells + 20 nM CPT, ATP luminescence, 48 h; note: potency is the fitted concentration of half-maximal effect; nearly all actives have a fitted effect of over 55% in size
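Chicken DT40 Tdp1-/- cells stably complemented with human TDP1 were seeded at 400 cells/well in medium containing 20 nM camptothecin, exposed to pin-transferred compounds, and grown at 37 °C for at least 48 hr. Viability was read as ATP luminescence.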
* = called active by the depositor; i = inactive; ? = inconclusive; · = no result given; [ ] = another dose, or the depositor's remark. Unless noted, calls come from the whole dose curve; as a rule, active = well fitted curve in the direction sought with a large enough effect; inconclusive = small, poorly fitted or top-dose-only effect, or another doubt; inactive = no such curve, though single readings can be large; an effect the other way counts as inactive or inconclusive. % is set by controls: 0 for no effect and ±100 for the full control effect.

SMILES	ELG1 repair inh	TDP1 cell noCPT	RORgamma inh	Gal4-VP16 FLuc	IL-1B inflam inh	TDP1 cell CPT
CC1CC2C3CCC4=CC(=O)C=C[C@@]4(C)[C@]3(F)C(O)C[C@]2(C)[C@]1(O)C(=O)COP(=O)(O)O (stereo not given in full)	·	·	16%	-2%	·	·
CCC(C)Nc1nc(N)c([N+](=O)[O-])c(Nc2ccccc2OC)n1 (stereo not given)	-3%	?	8%	-16%	-88*	?
Brc1cccc(OCCCN2CCCCCC2)c1	0%	?	-5%	-8%	-11	-14%
COc1ccc(NC(=O)CN(C)S(=O)(=O)c2ccc(C(=O)N3CCOCC3)s2)cc1	·	-22%	·	·	·	?
CCOC(=O)c1c(NC(=O)c2ccc(N3C(=O)C4C5C=CC(C5)C4C3=O)cc2)sc2c1CCCC2 (stereo not given)	?	23µM*	1%	-28%	-2	?
CCN(CC)CCC(c1ccc(OC)cc1)c1c(O)cc(OC)cc1OC (stereo not given)	1%	?	-3%	-6%	-19	21µM*
CCOC(=O)C1(C)CCN1C(=O)COc1ccccc1 (stereo not given)	·	-3%	·	·	-13	2%
O=C1C=CN(C2OC(CO)C(O)C2O)C(=O)C1 (stereo not given)	·	3.7µM*	·	·	-9	8.2µM*
Cc1ccc(Cc2c(-c3ccco3)nc3c4ccccc4ccn23)cc1	·	15µM*	·	·	-6	18µM*
Oc1c(Br)cc(Br)cc1/C=N/NC(=S)N[C@H]1CC2C=CC1C2 (stereo not given in full)	?	?	?	?	90	?
COc1ccc(C(=O)N2CCCC(c3cc(C(=O)Nc4ccccc4)no3)C2)cc1 (stereo not given)	·	?	·	·	-9	-6%
COC(=O)c1cc(OC)c(OC)cc1NC(=O)CCN1C(=O)C2CCCCC2C1=O (stereo not given)	·	-3%	·	·	1	4%
COC(=O)C(=Cc1ccc(OCc2ccc([N+](=O)[O-])cc2)c(OC)c1)C(=O)OC	?	13µM*	16µM*	-9%[0.365 µM]	-92*	9.2µM*
CCN(Cc1nc2cc(Cl)ccc2c(=O)[nH]1)C(=O)c1cc(C2CC2)nn1-c1ccccc1	?	2.9µM*	·	·	18	5.2µM*
CCCCN(C)c1c(C)nc2ccc(C(=O)N(C)Cc3ccco3)cn12	·	18µM*	·	·	-3	?
Cc1ccc(CN2CCc3nnc(C(NS(C)(=O)=O)C(C)C)n3CC2)cc1C (stereo not given)	·	-1%	·	·	·	-12%
COc1ccc2[nH]c(=O)c(CNc3ccccc3C)cc2c1	?	23µM*	?	22%	40	9.2µM*
COc1ccc(C2c3c(ncn(CCN4CCOCC4)c3=N)Oc3ccc4ccccc4c32)cc1OC (stereo not given)	-13%	?	-108%	13µM*	-87*	?
COc1ccc(C(C)=O)cc1CN1C(=O)C(C)ON=C1c1ncccc1C (stereo not given)	·	10%	·	·	-24	-11%
CCOC(=O)Cn1c2c(c(=N)c3ccccc31)CCC2	-4%	-18%	-10%	0%	16	-10%
Cc1ccc2nc3c(c(Nc4cccc(O)c4)c2c1)CCC3	-17%	?	36%	3%	118	?
CCOc1ccccc1C(=O)N(Cc1ccc(N(C)C)cc1)Cc1ccco1	·	16µM*	·	·	·	?
CCCCOc1ccc(CSCCNC(=S)Nc2ccccc2)cc1	-26%	?	4.5µM*	4.5µM*	-5	18µM*
O=C(CSc1nccn1Cc1ccccc1)NCc1ccco1	·	3%	·	·	·	-6%
CN1CCC(N2CCN(C3CN(C4CCCC4)S(=O)(=O)C3)CC2)CC1 (stereo not given)	·	1%	·	·	2	-1%
SMILES	ELG1 repair inh	TDP1 cell noCPT	RORgamma inh	Gal4-VP16 FLuc	IL-1B inflam inh	TDP1 cell CPT
Cc1c(C(=O)Nc2ccccc2Cl)oc2ccc(S(=O)(=O)N3CCCCCC3)cc12	·	13µM*	·	·	·	5.8µM*
O=C(c1ccccc1)N(Cc1nc2ccccc2c(=O)[nH]1)C1CCCC1	-6%	-30%	30%	15%	15	8%
CCSc1nc2sc3c(c2c(=O)n1-c1ccc(C)cc1)CCCC3	·	8.2µM*	·	·	·	?
C=C1C(=O)O[C@@H]2[C@H]3O[C@]3(C)CCC=C(C)CC[C@@H]12	·	2.1µM*	7.1µM*	?	·	3µM*
CCOc1cc(-c2c(C#N)c(N)nc3c2CCCC3C)ccc1O (stereo not given)	?	?	-8%	4%	6	9.2µM*
CCCc1nnc(NC(=O)c2nc(SCC)ncc2Cl)s1	·	-4%	·	·	·	-29%
COCCOC(=O)C1=C(C)N=C2SCCC(=O)N2C1/C=C/c1ccccc1 (stereo not given)	4%	18µM*	-42%	3%	-23	18µM*
O=C(COc1ccccc1Cl)N1CCN(c2ccc([N+](=O)[O-])c(N3CCCCC3)c2)CC1	?	23µM*	48%	-14%	?	?
Cc1cccc(C)c1NC(=O)COC(=O)c1cccc2c1C(=O)c1ccccc1C2=O	12µM*	8.2µM*	-36%	-8%	-6	12µM*
CCOC(=O)c1c(C)[nH]c(C(=O)OCC(=O)N(C)CC(=O)Nc2ccccc2Cl)c1C	?	?	·	·	-4	?
COc1ccc(-n2cc(CNCc3cccnc3)c(-c3cccc(F)c3)n2)cc1	-19%	?	9%	-8%	?	?
CC(=O)c1cccc(Nc2nc(-c3sc(N)nc3C)cs2)c1	8.2µM*	16µM*	18%	1%	-3	12µM*
CC(O)(COc1ccccc1)c1ccc2c(c1)CN(Cc1cccc3cccnc13)CCO2 (stereo not given)	·	?	·	·	·	14%[9.04 µM]
COc1ccccc1C#Cc1cnc2c(c1)C(=O)N([C@H](C)CO)C[C@H](C)[C@@H](CN(C)S(=O)(=O)c1cn(C)cn1)O2	·	?	·	·	-8	?
O=C1C(O)=C(O)C(=O)c2ccccc21	·	?	·	·	23	?
